The nature of test [1]: Human pregnane X receptor (PXR) small molecule agonists, qHTS cell viability counter screen (AID 1346977). Also: nearly all actives have a fitted effect of over 50% in size. Also: potency is read from the fitted curve at half-maximal effect. The method, boiled down:
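Measures live-cell protease fluorescence (CellTiter-Fluor) in PXR-Luc HepG2 cells treated 24hr with compounds at 37C. Cells had 5hr to attach before pin transfer of DMSO solutions.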

Test [2] is described as follows: Caspase-3/7 induction in HepG2 cells by small molecules, qHTS assay (AID 1346978). Also: nearly all actives have a fitted effect of over 15% in size. Also: potency is read from the fitted curve at half-maximal effect. The method, boiled down: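 Wild-type HepG2 cells (2,000/well) were settled 5 h at 37 C, 5% CO2, then exposed to compounds in DMSO for 17 h. Caspase-3/7 activity was read by luminescence 30 min after adding Caspase-Glo 3/7 reagent at room temperature.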
The nature of test [3]: Caspase-3/7 induction in CHO-K1 cells by small molecules, qHTS cell viability counter screen (AID 1346979). Also: nearly all actives have a fitted effect of over 35% in size. Also: potency is read from the fitted curve at half-maximal effect. The method, boiled down:
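In the same wells as the caspase read, viability of compound-treated wild-type CHO-K1 cells was assessed using CellTiter-Fluor, added after 16hr at 37C and measured by fluorescence following 1hr further incubation.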

Test [4] can be described thus: Caspase-3/7 induction in CHO-K1 cells by small molecules, qHTS assay (AID 1346980). Also: nearly all actives have a fitted effect of over 15% in size. Summed up: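 Wild-type cells were seeded at 1,500 per well and settled 5 hr at 37 C, 5% CO2, then exposed to DMSO-dissolved compounds for 17 hr. Caspase-Glo 3/7 reagent was added, and luminescence was read after 30min at room temperature.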
Test [5] in a line: Caspase-3/7 induction in HepG2 cells by small molecules, qHTS cell viability counter screen (AID 1346981). Also: nearly all actives have a fitted effect of over 30% in size. Also: potency is read from the fitted curve at half-maximal effect. The method, boiled down:
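HepG2, WT, 2,000 cells/well; 5 hr pre-incubation 37 C/5% CO2; compound pin-transferred from DMSO; 16 hr exposure; CellTiter-Fluor, 1 hr; fluorescence read.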

The target of test [6] is Nuclear receptor subfamily 1 group I member 2 (Homo sapiens) (UniProt O75469). Description: Human pregnane X receptor (PXR) small molecule agonists, qHTS assay (AID 1346982). Also: nearly all actives have a fitted effect of over 35% in size. Also: potency is read from the fitted curve at half-maximal effect. The method, boiled down:
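Luciferase signal from ONE-Glo (30 min, room temperature) measured activation of hPXR-driven CYP3A4 reporter expression in PXR-Luc HepG2 cells treated with compounds for 24 hr at 37 C.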

Test [7] deals with Acetylcholinesterase (Homo sapiens) (UniProt P22303). Description: Acetylcholinesterase (AChE) small molecule antagonists: colormetric cell-based qHTS assay (AID 1347395; calls by dose curve; also: nearly all actives have a fitted effect of over 30% in size; also: potency is read from the fitted curve at half-maximal effect). The method, boiled down:
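Endogenous AChE of human neuroblastoma SH-SY5Y cells was measured with an Ellman-type DTNB/acetylthiocholine mix. Compound pretreatment lasted 30 min at 37 C; substrate reaction ran 90 min at 37 C.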

The target is the same in test [8]. Description: Acetylcholinesterase (AChE) small molecule antagonists: enzyme-based qHTS assay (AID 1347397; calls by dose curve; also: nearly all actives have a fitted effect of over 55% in size). As to conditions: Potency: AChE enzyme activity inhibition. Summed up:
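Recombinant human AChE, dispensed at 50 mU/mL, was preincubated with Tox21 10K compounds or DMSO vehicle for 30 min at room temperature. DTNB plus acetylthiocholine was then added, and thiocholine was measured colorimetrically after a further 10 min.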

For test [9] the target is unchanged. Description: Acetylcholinesterase (AChE) small molecule antagonists: fluorescence cell-based qHTS assay (AID 1347398; calls by dose curve; also: nearly all actives have a fitted effect of over 50% in size). The following applies: Potency: AChE activity. Summed up: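 Human SH-SY5Y cells were plated overnight at 37 C, exposed to compound for 30 min at 37 C, 5% CO2, then given acetylthiocholine plus Thiolite Green for 40 min at room temperature; thiocholine fluorescence (Ex/Em 490/520 nm) reports endogenous AChE activity.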

Test [10] shares this target. Description: Acetylcholinesterase (AChE) small molecule antagonists: enzyme-based qHTS assay with human liver microsomes (AID 1347399; calls by dose curve; also: nearly all actives have a fitted effect of over 60% in size). As to conditions: Potency: qHTS inhibition. The method, boiled down:
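Recombinant human AChE (50 mU/mL in the enzyme mix) and human liver microsomes (0.25 mg/mL final) were preincubated with compound and NADPH (0.25 mg/mL final) for 30 min at 37 C. Acetylthiocholine/DTNB was then added; thiocholine was read colorimetrically after 10 min at room temperature.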

Test [11] deals with Cytochrome P450 2C19 (Homo sapiens) (UniProt P33261). Description: Cytochrome P450 Family 2 Subfamily C Member 19 (CYP2C19) small molecule antagonists: luciferase reporter qHTS assay (AID 1671197). Also: potency is read from the fitted curve at half-maximal effect; nearly all actives have a fitted effect of over 65% in size. Summed up: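 Light output is proportional to CYP2C19 activity: proluciferin substrate is converted to luciferin, then detected by a luciferin detection reagent that also stops the 1 h, 37C NADPH-driven reaction. Ketoconazole serves as positive control.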
Chain of Cytochrome P450 2C19 (Homo sapiens) (P33261 whole entry, looked up): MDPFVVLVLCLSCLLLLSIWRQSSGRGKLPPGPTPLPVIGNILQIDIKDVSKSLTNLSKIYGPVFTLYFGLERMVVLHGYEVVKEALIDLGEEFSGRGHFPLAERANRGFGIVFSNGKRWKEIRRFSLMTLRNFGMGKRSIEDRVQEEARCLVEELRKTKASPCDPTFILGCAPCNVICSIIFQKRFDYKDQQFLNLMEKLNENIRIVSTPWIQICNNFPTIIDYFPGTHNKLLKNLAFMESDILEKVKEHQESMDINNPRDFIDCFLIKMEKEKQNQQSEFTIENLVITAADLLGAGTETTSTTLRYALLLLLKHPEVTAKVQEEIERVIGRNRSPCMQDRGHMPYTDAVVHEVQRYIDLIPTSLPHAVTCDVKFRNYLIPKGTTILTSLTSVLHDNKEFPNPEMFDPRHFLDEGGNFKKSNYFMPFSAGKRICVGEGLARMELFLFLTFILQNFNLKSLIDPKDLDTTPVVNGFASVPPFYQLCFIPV

Test [12] concerns the target Cytochrome P450 1A2 (Homo sapiens) (UniProt P05177). Description: Cytochrome P450 Family 1 Subfamily A Member 2 (CYP1A2) small molecule antagonists: luciferase reporter qHTS assay (AID 1671199). Also: potency is read from the fitted curve at half-maximal effect; nearly all actives have a fitted effect of over 50% in size. The method, boiled down: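 P450-Glo CYP1A2, 1536-well qHTS: enzyme/proluciferin substrate + cpd (DMSO), 10 min RT; NADPH regen, 1 h RT; detection reagent, 20 min; luminescence, RLU.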

Test [13] has as its target Voltage-gated inwardly rectifying potassium channel KCNH2 (Homo sapiens) (UniProt Q12809). Description: Human Ether-a-go-go-Related Gene (hERG) channel small molecule antagonists: fluorescence cell-based qHTS assay (AID 1671200).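 Also: hERG-expressing U2OS cells given a thallium stimulus after FluxOR II dye loading; series mostly up to about 77 µM; nearly all actives have a fitted effect of over 50% in size.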 Summed up: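 Quantitative HTS in hERG-U2OS cells: thallium entry through the channel reports activity, read as continuous 480/540 nm fluorescence over 2 min after stimulus addition.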

Test [14] concerns the target Cytochrome P450 3A4 (Homo sapiens) (UniProt P08684). Description: Cytochrome P450 Family 3 Subfamily A Member 4 (CYP3A4) small molecule antagonists: luciferase reporter qHTS assay (AID 1671201). Also: nearly all actives have a fitted effect of over 50% in size. Also: potency is read from the fitted curve at half-maximal effect. Summed up: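 Inhibition of CYP3A4 is measured as loss of light: the enzyme converts a proluciferin substrate to luciferin, detected luminescently. Reaction ran 1 h at room temperature with NADPH regeneration after a 10 min compound preincubation.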

The target of test [15] is Cytochrome P450 2D6 (Homo sapiens) (UniProt P10635). Description: Cytochrome P450 Family 2 Subfamily D Member 6 (CYP2D6) small molecule antagonists: luciferase reporter qHTS assay (AID 1671196). Also: nearly all actives have a fitted effect of over 50% in size. Also: potency is read from the fitted curve at half-maximal effect. The method, boiled down:
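Read-out is luminescence from luciferin formed by CYP2D6 turnover of a proluciferin substrate, recorded as relative luminescence units. Reactions ran 1 h at room temperature after NADPH regeneration solution was added.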

In test [16] the target is Cytochrome P450 2C9 (Homo sapiens) (UniProt P11712). Description: Cytochrome P450 Family 2 Subfamily C Member 9 (CYP2C9) small molecule antagonists: luciferase reporter qHTS assay (AID 1671198). The method, boiled down: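 CYP2C9 activity was measured with a P450-Glo proluciferin substrate. Enzyme–substrate mix was held with compound for 10 min at room temperature, then NADPH regeneration solution was added for 1 h at 37C. Luciferin product was read as luminescence.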
Chain of Cytochrome P450 2C9 (Homo sapiens) (P11712 whole entry, looked up): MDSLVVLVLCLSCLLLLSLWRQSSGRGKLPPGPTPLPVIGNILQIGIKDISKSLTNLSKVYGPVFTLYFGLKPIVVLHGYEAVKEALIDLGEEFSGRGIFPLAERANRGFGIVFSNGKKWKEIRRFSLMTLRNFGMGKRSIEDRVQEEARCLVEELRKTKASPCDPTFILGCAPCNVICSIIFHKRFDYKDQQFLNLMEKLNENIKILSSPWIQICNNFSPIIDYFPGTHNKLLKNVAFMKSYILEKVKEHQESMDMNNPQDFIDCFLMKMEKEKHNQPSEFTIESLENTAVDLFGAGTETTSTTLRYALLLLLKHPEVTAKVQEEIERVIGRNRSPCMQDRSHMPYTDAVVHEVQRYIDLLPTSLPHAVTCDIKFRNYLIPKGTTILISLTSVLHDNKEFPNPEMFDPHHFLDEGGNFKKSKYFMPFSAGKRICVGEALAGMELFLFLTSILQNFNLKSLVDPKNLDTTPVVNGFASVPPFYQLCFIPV

“And” between values parts separate entries of the source, which are not always exact repeats. Identical values can stand only once. Records with an inconclusive call do not appear. The source made the active and inactive calls. Unless noted, calls follow the shape of the dose curve; as a rule, active = well fitted curve in the direction sought with a large enough effect in the repeat runs; inconclusive = weak or mixed curves; inactive = no such curve, though single readings can be large; an effect the other way counts as inactive or inconclusive.

Here are results for six compounds from PubChem BioAssay (Tox21).

Chain of Cytochrome P450 1A2 (Homo sapiens) (P05177 whole entry, looked up): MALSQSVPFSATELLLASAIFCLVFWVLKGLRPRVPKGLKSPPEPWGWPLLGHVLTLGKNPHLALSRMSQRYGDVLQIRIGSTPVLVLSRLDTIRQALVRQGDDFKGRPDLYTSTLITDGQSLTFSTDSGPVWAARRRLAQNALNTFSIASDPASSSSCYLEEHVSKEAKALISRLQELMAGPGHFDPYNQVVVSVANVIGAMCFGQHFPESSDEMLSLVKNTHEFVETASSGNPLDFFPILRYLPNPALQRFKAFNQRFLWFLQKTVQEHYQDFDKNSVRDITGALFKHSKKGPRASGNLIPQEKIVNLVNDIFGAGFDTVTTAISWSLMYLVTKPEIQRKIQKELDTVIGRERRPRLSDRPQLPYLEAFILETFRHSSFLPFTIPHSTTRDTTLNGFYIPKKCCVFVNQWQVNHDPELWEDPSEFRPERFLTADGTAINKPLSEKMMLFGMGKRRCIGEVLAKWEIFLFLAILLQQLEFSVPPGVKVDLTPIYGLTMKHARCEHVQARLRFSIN
Chain of Acetylcholinesterase (Homo sapiens) (P22303 whole entry, looked up): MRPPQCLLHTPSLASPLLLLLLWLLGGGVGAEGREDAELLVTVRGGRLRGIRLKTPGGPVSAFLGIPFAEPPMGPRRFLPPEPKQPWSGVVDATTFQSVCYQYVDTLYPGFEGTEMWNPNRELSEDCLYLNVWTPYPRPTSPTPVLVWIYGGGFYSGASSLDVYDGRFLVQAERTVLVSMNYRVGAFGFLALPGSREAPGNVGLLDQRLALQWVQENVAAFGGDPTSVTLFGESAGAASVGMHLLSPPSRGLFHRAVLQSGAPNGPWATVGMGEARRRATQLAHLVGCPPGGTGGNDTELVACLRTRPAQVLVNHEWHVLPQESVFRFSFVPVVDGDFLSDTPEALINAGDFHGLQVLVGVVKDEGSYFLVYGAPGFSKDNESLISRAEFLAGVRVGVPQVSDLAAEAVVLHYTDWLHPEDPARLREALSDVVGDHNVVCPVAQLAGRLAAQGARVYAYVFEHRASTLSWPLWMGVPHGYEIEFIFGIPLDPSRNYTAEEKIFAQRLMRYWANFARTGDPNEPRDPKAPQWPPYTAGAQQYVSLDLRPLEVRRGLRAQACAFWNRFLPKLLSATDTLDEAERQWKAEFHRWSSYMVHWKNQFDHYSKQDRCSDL
Chain of Nuclear receptor subfamily 1 group I member 2 (Homo sapiens) (O75469 whole entry, looked up): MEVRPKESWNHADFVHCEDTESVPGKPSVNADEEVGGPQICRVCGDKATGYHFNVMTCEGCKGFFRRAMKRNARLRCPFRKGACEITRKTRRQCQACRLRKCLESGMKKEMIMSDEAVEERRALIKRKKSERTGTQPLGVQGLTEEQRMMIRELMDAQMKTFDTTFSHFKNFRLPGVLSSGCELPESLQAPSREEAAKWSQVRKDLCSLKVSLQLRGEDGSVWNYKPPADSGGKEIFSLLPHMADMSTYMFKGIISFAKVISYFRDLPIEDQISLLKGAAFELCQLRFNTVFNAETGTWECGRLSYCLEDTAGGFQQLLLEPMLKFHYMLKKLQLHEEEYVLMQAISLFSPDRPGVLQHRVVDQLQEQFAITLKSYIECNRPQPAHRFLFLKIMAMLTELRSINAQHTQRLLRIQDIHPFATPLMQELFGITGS
Chain of Voltage-gated inwardly rectifying potassium channel KCNH2 (Homo sapiens) (Q12809 whole entry, looked up): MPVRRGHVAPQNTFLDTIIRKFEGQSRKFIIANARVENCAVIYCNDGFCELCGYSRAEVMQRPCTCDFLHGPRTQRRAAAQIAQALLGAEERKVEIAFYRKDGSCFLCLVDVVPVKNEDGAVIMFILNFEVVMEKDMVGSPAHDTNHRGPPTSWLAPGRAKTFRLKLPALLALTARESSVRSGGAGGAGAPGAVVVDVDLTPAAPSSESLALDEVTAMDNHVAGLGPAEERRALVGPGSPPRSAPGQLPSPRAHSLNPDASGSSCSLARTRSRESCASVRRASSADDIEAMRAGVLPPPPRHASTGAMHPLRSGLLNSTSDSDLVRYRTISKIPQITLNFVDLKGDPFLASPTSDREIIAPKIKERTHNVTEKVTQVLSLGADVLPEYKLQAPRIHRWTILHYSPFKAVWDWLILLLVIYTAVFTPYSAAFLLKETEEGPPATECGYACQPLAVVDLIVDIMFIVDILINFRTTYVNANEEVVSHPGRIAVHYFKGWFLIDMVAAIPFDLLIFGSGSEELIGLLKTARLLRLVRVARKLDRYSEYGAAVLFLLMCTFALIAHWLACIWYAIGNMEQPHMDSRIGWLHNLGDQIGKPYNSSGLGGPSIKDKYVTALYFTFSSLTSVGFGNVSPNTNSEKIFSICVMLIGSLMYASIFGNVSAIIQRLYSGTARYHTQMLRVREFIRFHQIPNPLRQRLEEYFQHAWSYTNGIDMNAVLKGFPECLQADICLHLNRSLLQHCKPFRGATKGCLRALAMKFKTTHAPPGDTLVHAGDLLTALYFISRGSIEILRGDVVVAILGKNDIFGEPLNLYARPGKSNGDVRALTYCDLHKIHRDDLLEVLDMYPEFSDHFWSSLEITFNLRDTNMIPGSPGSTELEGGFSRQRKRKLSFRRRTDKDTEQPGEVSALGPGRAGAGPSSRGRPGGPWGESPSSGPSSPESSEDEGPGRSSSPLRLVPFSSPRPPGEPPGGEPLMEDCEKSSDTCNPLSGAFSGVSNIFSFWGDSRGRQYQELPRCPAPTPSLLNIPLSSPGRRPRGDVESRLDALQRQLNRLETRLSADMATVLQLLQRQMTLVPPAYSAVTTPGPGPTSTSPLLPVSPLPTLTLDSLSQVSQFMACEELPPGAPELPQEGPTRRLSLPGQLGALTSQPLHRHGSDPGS
Chain of Cytochrome P450 2D6 (Homo sapiens) (P10635 whole entry, looked up): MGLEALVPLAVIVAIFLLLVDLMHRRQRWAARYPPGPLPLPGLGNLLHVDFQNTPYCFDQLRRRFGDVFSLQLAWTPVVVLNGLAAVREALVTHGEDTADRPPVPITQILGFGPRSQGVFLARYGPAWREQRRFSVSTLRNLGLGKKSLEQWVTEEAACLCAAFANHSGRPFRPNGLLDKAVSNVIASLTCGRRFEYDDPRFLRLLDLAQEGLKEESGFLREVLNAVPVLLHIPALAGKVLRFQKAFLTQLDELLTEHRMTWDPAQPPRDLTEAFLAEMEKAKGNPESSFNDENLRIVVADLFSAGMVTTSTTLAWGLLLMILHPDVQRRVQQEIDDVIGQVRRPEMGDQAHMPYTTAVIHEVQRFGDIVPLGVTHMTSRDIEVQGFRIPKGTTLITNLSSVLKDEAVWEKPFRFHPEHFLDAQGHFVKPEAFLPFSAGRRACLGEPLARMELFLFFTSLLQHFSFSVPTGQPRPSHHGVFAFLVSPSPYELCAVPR
Chain of Cytochrome P450 3A4 (Homo sapiens) (P08684 whole entry, looked up): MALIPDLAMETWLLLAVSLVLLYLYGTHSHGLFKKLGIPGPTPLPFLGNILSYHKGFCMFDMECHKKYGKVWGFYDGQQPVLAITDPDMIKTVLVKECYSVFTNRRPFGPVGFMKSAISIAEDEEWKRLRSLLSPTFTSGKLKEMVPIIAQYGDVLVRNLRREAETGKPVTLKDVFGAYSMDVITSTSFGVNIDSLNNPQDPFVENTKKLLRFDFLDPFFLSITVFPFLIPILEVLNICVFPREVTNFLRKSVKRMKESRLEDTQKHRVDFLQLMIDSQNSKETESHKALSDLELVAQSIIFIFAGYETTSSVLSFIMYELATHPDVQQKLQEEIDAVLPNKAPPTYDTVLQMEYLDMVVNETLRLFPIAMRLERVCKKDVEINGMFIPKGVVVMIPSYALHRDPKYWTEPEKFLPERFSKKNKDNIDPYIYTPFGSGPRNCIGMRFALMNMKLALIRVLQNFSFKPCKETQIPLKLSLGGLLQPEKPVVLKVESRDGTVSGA

For `O=[N+]([O-])c1ccc(Cl)c([N+](=O)[O-])c1`, the Potency is 31.6 µM (active) and 21.7 µM (active) in test [1]; 6.96 µM (active) and 12.2 µM (active) in test [3]; 55.3 µM (active) and 48.6 µM (active) in test [5]; 9.84 µM (active) and 15.4 µM (active) in test [6]; 64.3 µM (active) and 63.3 µM (active) in test [7]; 40.6 µM (active) and 79.6 µM (active) in test [11]. Also, the Potency in [12] was 12.8 µM (active) and 11.2 µM (active). The Potency entry in [2], in test [4], in test [8], in test [9], in test [10] and in [13] was “inactive” throughout. Also, the Potency result in [14] was “inactive”.
For `CCN(CC)C(=O)C(C)Oc1cccc2ccccc12` (centres undefined), the Potency result in test [1], in test [2], in [4], in test [5], in test [7] and in [8] was “inactive” in each case. The Potency entry in test [9], in test [10], in test [15] and in [13] was “inactive” each time. Further, the Potency in test [6] is 7.76 µM (active) and 864 nM (active); in test [11] it was 1.01 µM (active) and 633 nM (active); in test [16], 11.4 µM (active) and 35.6 µM (active); in test [12] it was 14.3 µM (active) and 28.3 µM (active); in test [14] it was 6.33 µM (active).
`COP(=S)(OC)SCn1nnc2ccccc2c1=O`: the Potency entry in [1], in [2], in test [4], in test [5], in test [10] and in test [13] was “inactive” each time. The Potency in test [6] is 53.4 µM (active); in test [15], 55.3 µM (active) and 39.9 µM (active); in test [11], 1.1 µM (active) and 894 nM (active); in test [16], 5.53 µM (active) and 3.99 µM (active); in test [12], 27.7 µM (active) and 28.3 µM (active); in [14] it was 7.81 µM (active) and 11.2 µM (active).
As for `Cc1cccc(N=Nc2ccc(N(C)C)cc2)c1`, the Potency entry in test [1], in test [4], in [7], in test [8], in test [9] and in [10] was “inactive” in each case. Besides, the Potency result in [15], in test [13] and in test [14] was “inactive” throughout. The Potency in test [2] is 7.83 µM (active) and 2.43 µM (active); in test [3] it was 62.2 µM (active) and 43.3 µM (active); in test [5], 27.8 µM (active) and 8.63 µM (active); in test [6] it was 221 nM (active) and 3.06 µM (active); in [11] it was 10.2 µM (active) and 17.8 µM (active); in test [12] it was 2.28 µM (active) and 3.56 µM (active).
On to `CC(C)(O)C(=O)Nc1ccc([N+](=O)[O-])c(C(F)(F)F)c1`, for which the Potency result in [2], in test [4], in test [5], in [7], in [8] and in test [9] was “inactive” in each case. Also, the Potency entry in [10] and in [13] was “inactive” throughout. Besides, the Potency is 44.2 µM (active) and 39.8 µM (active) in [3]; 27.9 µM (active) and 25.1 µM (active) in test [6]; 18.2 µM (active) and 26 µM (active) in test [11]; 25.7 µM (active) and 29.2 µM (active) in test [16]; 7.25 µM (active) and 6.53 µM (active) in test [12]; 40.8 µM (active) in test [14].
For the compound `COc1ccc(O)c(C(C)(C)C)c1`, the Potency entry in test [1], in test [2], in [3], in [4], in [5] and in [6] was “inactive” in each case. Also, the Potency entry in [7], in test [8], in test [9], in test [10] and in test [13] was “inactive” each time. In addition, the Potency in test [11] is 7.99 µM (active) and 5.64 µM (active); in test [16] it was 25.3 µM (active) and 31.7 µM (active); in test [12], 39.9 µM (active).
